Reference: PubChem BioAssay AID488890 (Southern Research Specialized Biocontainment Screening …, 2010)
Out of some 320,000 compounds screened, about 1,300 (0.41%) were called active. Not shown: some 3% with an inconclusive outcome. The rule behind the calls is not given here. Only a sample is shown. Results with a measured potency or affinity are listed apart.

Test: growth inhibition of non-replicating M. tuberculosis (AID 488890);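 note: plate controls were DMSO cells for no effect and high antibiotic wells for full effect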
Details: Mycobacterium tuberculosis non-replicating, at 25 µM, stronger effect = higher value

Structure (SMILES) | inhibition
O=c1c2ccccc2n(Cc2cccc(F)c2)c(=O)n1C1CCCC1 | 7.83%
CC(C)C[C@@H](CN(N=O)[C@@H](Cc1ccccc1)CN(C)N=O)N(CCc1ccccc1)N=O | 1.78%
CCOc1ccc(N2C(=O)CC(NC3CCCCNC3=O)C2=O)cc1 (centres undefined) | 61.4%
Cc1ccccc1NC(=O)Nc1ccccn1 | 1.67%
COc1ccc(-c2cc(C(F)(F)F)nc(-n3ccnc3C)n2)cc1 | 31%
O=C(COC(=O)CNS(=O)(=O)c1ccc(Br)cc1Cl)NC1CC1 | -8.59%
Cc1ccc(NC(=O)Cc2cccs2)cc1Cl | 13.4%
Cc1ccc(NC(=O)CCC(=O)c2cccs2)cc1F | 14.5%
O=C(Nc1ccc(Cl)cc1)c1cccs1 | 76.6%
O=C(CCC(=O)c1cccs1)NCc1ccc(Cl)cc1 | 3.45%
O=c1c2ccccc2ncn1CCCSc1ccc(Cl)cc1 | 72.5%
O=C(c1ccccc1CCc1ccccc1)N1CCCC1 | 7.78%
CCCCC(=O)Nc1ccc(Br)cn1 | 6.83%
CCC(=O)Nc1ccc(Br)cn1 | 8.41%
CCN(C(=O)COC(=O)c1cc([N+](=O)[O-])ccc1N1CCOCC1)C1CCS(=O)(=O)C1 (centres undefined) | -18.3%
CC1CCc2c(nc3nc[nH]n3c2=O)C1 (centres undefined) | 14.7%
Cc1nc2nc3c(c(=O)n2[nH]1)CCC3 | -0.78%
Cc1cccc(NC(=S)NCC(c2cccnc2)N2CCOCC2)c1C (centres undefined) | -1.94%
CCOc1ccc(N2C(=O)CC(N(CCc3ccc(OC)c(OC)c3)C(=O)/C=C/C(=O)O)C2=O)cc1 (centres undefined) | 16.4%
CCOC(=O)COc1ccc(/C=C2/C(=O)NN(c3ccc(F)cc3)C2=O)cc1OC | 79.2%
COc1cc(/C=C2/C(=O)NN(c3ccc(Cl)cc3)C2=O)cc(OC)c1O | 21.1%
COC(=O)c1ccc(N2NC(=O)/C(=C/c3ccc(OC)c(OC)c3)C2=O)cc1 | 14.3%
COc1cc(/C=C2/C(=O)NN(c3cccc(C)c3)C2=O)cc([N+](=O)[O-])c1O | 10.2%

Structure (SMILES) | inhibition
COc1ccc(/C=C2/C(=O)N(c3ccccc3)N=C2C)cc1Br | 1.11%
COc1cc(/C=C2/SC(=O)NC2=O)ccc1OC(=O)c1ccco1 | -7.07%
COc1cc(/C=C2/SC(=S)N(C)C2=O)ccc1OC(=O)c1ccco1 | 31.5%
COc1ccc(/C=C2/C(=O)N(c3ccccc3)N=C2C)cc1OC | 1.07%
CC1CCCN(CCCNC(=O)c2ccc(CS(=O)(=O)c3c(Cl)cccc3Cl)o2)C1 (centres undefined) | 0.97%
C/C(=N\NC(=O)c1ccccc1NC(=O)c1ccc(Cl)cc1)c1ccncc1 | 14.5%
Cn1nc(C(=O)N2CCN(S(=O)(=O)/C=C/c3ccccc3)CC2)c2ccccc2c1=O | 1.67%
CCC1C2Cn3c(nc4ccccc43)C1N(C)O2 (centres undefined) | -9.29%
CC1(C)CC(=O)C(C=NCCN2CCN(C(=O)CCl)CC2)=C(O)C1 | 28.9%
CCOC(=O)c1sc(C)c(C(=O)NCCCN2CCOCC2)c1N | -1.46%
COc1cc(CC(=O)OCC(=O)Nc2ccc(Cl)c(S(=O)(=O)N(C)C)c2)cc(OC)c1OC | 16.7%
Cc1ncc(CO)c(CNc2ccc(Oc3ccccc3)cc2)c1O | 41.9%
O=C(NCC1CCCO1)c1cc2c(s1)CCCC2 (centres undefined) | 5.26%
CC1CCc2sc(C(=O)NNC(=O)c3ccncc3)cc2C1 (centres undefined) | 71.2%
CCC1CCc2sc(C(=O)NCc3ccccn3)cc2C1 (centres undefined) | 75.2%
CCC1CCc2sc(C(=O)NNC(=S)NCC3CCCO3)cc2C1 (centres undefined) | 23.3%
CCOc1ccc(NC(=O)CCC(=O)NNC(=O)COc2ccc(C)cc2)cc1 | -22.8%
CCOC(=O)c1c(C)[nH]c(C)c1C(=O)CSc1nncs1 | -5.38%
Cc1[nH]ccc(=O)c1OCC(=O)O | -4.62%
COc1ccc(S(=O)(=O)N2CCN(c3ccc4nnc(-c5ccc(F)cc5)n4n3)CC2)cc1 | 24%
CNC[C@H]1Oc2c(NS(=O)(=O)c3ccccc3)cccc2C(=O)N([C@H](C)CO)C[C@@H]1C | -8.41%
CN(C(=O)CN1C(=O)S/C(=C\c2ccc(F)cc2)C1=O)C1CCS(=O)(=O)C1 (centres undefined) | -4.74%
COc1ccccc1CNC(=O)COc1ccccc1C | 10%

Structure (SMILES) | inhibition
Cc1occc1C(=O)N=Nc1c(O)[nH]c2ccc(Br)cc12 | -11.3%
N=C(N)N=Nc1c(O)[nH]c2ccc(Br)cc12 | 46%
O=C(Nc1ccc(Br)c(Br)c1)C1CCCO1 (centres undefined) | 40.5%
Clc1ccc(N2CCN(Cc3ccco3)CC2)cc1 | 69.8%
O=[N+]([O-])c1ccccc1-c1ccc(CN2CCN(c3ccccc3)CC2)o1 | 36.3%
O=[N+]([O-])c1cccc(-c2ccc(CN3CCN(c4ccccc4)CC3)o2)c1 | 36.7%
O=[N+]([O-])c1ccc(N2CCN(c3ccc(F)cc3)CC2)cc1 | 24.2%
O=[N+]([O-])c1cc2c(cc1CN1CCN(c3ccc(F)cc3)CC1)OCO2 | 12.8%
O=[N+]([O-])c1ccc(CN2CCN(c3ccc([N+](=O)[O-])cc3)CC2)cc1 | 73.8%
Clc1ccc(N2CCN(Cc3ccc(Br)o3)CC2)cc1 | 75.9%
O=[N+]([O-])c1ccc(N2CCN(Cc3ccc(Br)o3)CC2)cc1 | 78.8%
Cc1cc(C)cc(NC(=O)Cn2c(=O)oc3cc(S(=O)(=O)N4CC(C)CC(C)C4)ccc32)c1 (centres undefined) | 12.4%
COc1ccc(N/C(=N\c2nc(C)cc(C)n2)NC(C)=O)cc1OC | -5.13%
COC(/C=C/Nc1ccc(C)c(C)c1)=C(C#N)C#N | -13.9%
COc1cccc(CNCC(O)(c2ccc(Cl)cc2)c2ccc(Cl)cc2)c1 | 31.2%
Cc1ccc(C(=O)N(Cc2ccccc2)C(C)(C)C)cc1C | 14%
CC(=O)Nc1ccc(NC(=O)CSc2nnc(-c3ccc4c(c3)OCO4)o2)cc1 | 14.8%
CCCC(c1nnnn1CCc1ccccc1)N1CCC(C(N)=O)CC1 (centres undefined) | 8.84%
O=C(N/N=C/c1cccnc1)c1cccc(NC(=O)c2ccccc2Cl)c1 | -2.18%
CCN(C(=O)c1c(-c2ccccc2)noc1C)c1ccccc1 | -7.88%
COc1ccc(CC(=O)Nc2cc(C)on2)cc1OC | -12.5%
COc1ccc(C(=O)Nc2cc(C(=O)O)cc(C(=O)O)c2)cc1Cl | 1.97%
Cc1sc(NC(=O)C2CC=CCC2C(=O)O)c(C(=O)OC(C)C)c1C (centres undefined) | 24.5%

Structure (SMILES) | inhibition
C=CCn1c(=O)c(C(=O)Nc2ccc(C)cc2)c(O)c2ccccc21 | -32%
CCn1c(=O)c(C(=O)Nc2ccccc2)c(O)c2ccccc21 | 23%
C=CCn1c(=O)c(C(=O)Nc2ncccc2O)c(O)c2ccccc21 | 27.2%
CC(C)Cn1c(=O)c(C(=O)Nc2cnccn2)c(O)c2ccccc21 | -0.18%
C/C(=N\OCC(=O)OCC(=O)Nc1cc(S(C)(=O)=O)ccc1Cl)c1ccc2c(c1)OCO2 | 7.45%
Cc1ccccc1NC(=O)c1ccc(Cl)c(NC(=O)c2cccnc2)c1 | -8.32%
C[C@H](NC(=O)OC(C)(C)C)c1nnc(SCC(=O)Nc2cccc(Cl)c2)o1 | 16.3%
O=C(COc1ccccc1)N=C1SC2CS(=O)(=O)CC2N1c1cccc(F)c1 (centres undefined) | 1.19%
COc1ccc2c(=O)c(-c3ccccc3)coc2c1 | 12.5%
CC(C)Oc1ccc2c(=O)c(-c3ccccc3)coc2c1 | 22.2%
Cc1oc2cc(OC(C)C(=O)O)ccc2c(=O)c1Oc1ccccc1 (centres undefined) | -10.2%
CC(=O)Oc1ccc2c(=O)c(-c3ccccc3)coc2c1 | 15.7%
CCc1c(C)c2ccc(OCC(N)=O)cc2oc1=O | 10.3%
CCCOc1ccc2c(C)c(CC(=O)OC)c(=O)oc2c1 | 3.51%
CCN(CC)C(=O)Oc1ccc2c(=O)c(-c3ccccc3)coc2c1 | 62.3%
CCOc1ccc2c(=O)c(Oc3ccccc3)c(C)oc2c1 | 57%
CCN(CC)C(=O)CN(c1ccc(Cl)cc1)S(=O)(=O)c1ccccc1 | 3.57%
NS(=O)(=O)c1ccc(NC(=O)c2cccc(Cl)c2)cc1 | -6.52%
Cc1ccc(SCCC(=O)Nc2ccccc2C(=O)NC2CCCCC2)cc1 | -25.9%
Cc1cc(C)c(NC(=O)CN(C)S(=O)(=O)c2ccc3c(c2)n(C)c(=O)c(=O)n3C)c(C)c1 | -2.46%
C=CCN1CC(O)=C(c2ccccc2)C1=N | -5.76%
CN(C)C(=O)CSc1nnc(-c2cccnc2)n1-c1ccccc1 | -19.8%
Cc1ccc2ncnc(Nc3ccc(C)c(C)c3)c2c1 | 17.8%

Structure (SMILES) | inhibition
O=C(CSc1nc2ccccc2o1)N1CCN(C(=O)c2ccco2)CC1 | 7.29%
CC(=NNC(=O)CSc1nc2ccccc2o1)c1ccco1 | 13.5%
COc1ccc(-c2nnc(SCC(=O)c3cccs3)o2)cc1 | 63.8%
NC(=O)CSc1nnc(-c2ccncc2)o1 | 1.06%
O=C(OCc1nnc(-c2ccccc2)o1)c1ccco1 | 76.9%
Cc1ccc(-c2nnc(COC(=O)c3ccco3)o2)cc1 | 60.2%
O=C(COC(=O)c1ccco1)Nc1nnc(-c2ccccc2)o1 | 4.16%
O=C(OCC#CCSc1nnc(-c2cccc3ccccc23)o1)c1cc2ccccc2o1 | 71.3%
N#Cc1ccc(-c2ccc(F)cc2)nc1Oc1ccccc1 | 2.75%
Cc1onc(-c2c(Cl)cccc2Cl)c1C(=O)NNc1ccccc1 | 77.8%
CCC(CC)c1nnc(NC(=O)CS(=O)(=O)c2ccccc2)s1 | -1.72%
COCCOC(=O)c1c(NC(=O)CN2CCCc3ccccc32)sc(C(N)=O)c1C | 22.6%
COc1ccc(N(CC(=O)NC2CCCC2)C(=O)c2ccc(N3CCCCC3)nc2)cc1 | 11%
O=C(NNC(=O)c1cc2cc(Br)ccc2oc1=O)c1ccc(O)cc1O | 23.6%
COCc1nnc(NC(=O)c2cc3ccccc3o2)s1 | 8.81%
CC(C)c1nnc(NC(=O)c2cc3ccccc3o2)s1 | -9.61%
Cc1nnc(NC(=O)c2cc3ccccc3o2)s1 | 16.8%
CCCc1nnc(NC(=O)c2cc3ccccc3o2)s1 | 16.7%
Cc1cccnc1NC(=O)c1cc2ccccc2oc1=O | 66.8%
c1cc2c3c(cccc3c1)NC(c1ccc3c(c1)OCO3)N2 | 12.1%
CC1(C)Cc2c(c(-c3ccccc3)nc(N3CCOCC3)c2C(N)=O)CO1 | 0.34%
CCCOc1ccc(-c2c(C(=O)N/N=C/c3ccc(OCC)cc3)nnn2-c2nonc2N)cc1 | 8.95%
